Laboratory results as given in the supplement of paper PMC6411743.
± gives the standard deviation of the averaged measurements. Targets with the largest changes are over-represented here; the source holds about 6,200 in all.

Compound: Nc1ncnc2c1ncn2[C@@H]1O[C@H](COP(=O)(O)OP(=O)(O)NP(=O)(O)O)[C@@H](O)[C@H]1O [adenylyl imidodiphosphate]
Assay: NP40-soluble protein abundance relative to vehicle (solubility fold change) (ratio); higher = more soluble protein in presence of AMP-PNP
Outline: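 In three independent experiments, Jurkat crude lysate made by Dounce homogenisation was treated for 10 min at room temperature and then 3 min at 37 °C with eight concentrations ranging from 0.1 to 10 mM. It was then solubilised with 0.8% NP40 plus benzonase for 60 min at 4 °C and ultracentrifuged. The supernatant was TMT-labelled for LC-MS/MS, and each value is the fold change against the detergent-processed vehicle for the same replicate, using vsn-normalised intensities.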

Sequence of UniProt O75063 (O75063 whole entry): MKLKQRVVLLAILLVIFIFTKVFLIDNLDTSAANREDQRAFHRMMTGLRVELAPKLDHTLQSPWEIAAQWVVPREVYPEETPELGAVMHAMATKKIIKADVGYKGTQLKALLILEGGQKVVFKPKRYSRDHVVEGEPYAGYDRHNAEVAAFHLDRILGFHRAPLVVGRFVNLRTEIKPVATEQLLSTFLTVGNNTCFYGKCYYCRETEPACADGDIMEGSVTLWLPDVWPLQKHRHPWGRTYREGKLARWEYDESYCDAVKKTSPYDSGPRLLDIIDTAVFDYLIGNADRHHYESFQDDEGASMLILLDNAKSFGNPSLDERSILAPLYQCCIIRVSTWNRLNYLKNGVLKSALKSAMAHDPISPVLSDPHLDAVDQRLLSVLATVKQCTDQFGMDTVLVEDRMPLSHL
Sequence of UniProt A8MW92 (A8MW92 whole entry, one chain of several): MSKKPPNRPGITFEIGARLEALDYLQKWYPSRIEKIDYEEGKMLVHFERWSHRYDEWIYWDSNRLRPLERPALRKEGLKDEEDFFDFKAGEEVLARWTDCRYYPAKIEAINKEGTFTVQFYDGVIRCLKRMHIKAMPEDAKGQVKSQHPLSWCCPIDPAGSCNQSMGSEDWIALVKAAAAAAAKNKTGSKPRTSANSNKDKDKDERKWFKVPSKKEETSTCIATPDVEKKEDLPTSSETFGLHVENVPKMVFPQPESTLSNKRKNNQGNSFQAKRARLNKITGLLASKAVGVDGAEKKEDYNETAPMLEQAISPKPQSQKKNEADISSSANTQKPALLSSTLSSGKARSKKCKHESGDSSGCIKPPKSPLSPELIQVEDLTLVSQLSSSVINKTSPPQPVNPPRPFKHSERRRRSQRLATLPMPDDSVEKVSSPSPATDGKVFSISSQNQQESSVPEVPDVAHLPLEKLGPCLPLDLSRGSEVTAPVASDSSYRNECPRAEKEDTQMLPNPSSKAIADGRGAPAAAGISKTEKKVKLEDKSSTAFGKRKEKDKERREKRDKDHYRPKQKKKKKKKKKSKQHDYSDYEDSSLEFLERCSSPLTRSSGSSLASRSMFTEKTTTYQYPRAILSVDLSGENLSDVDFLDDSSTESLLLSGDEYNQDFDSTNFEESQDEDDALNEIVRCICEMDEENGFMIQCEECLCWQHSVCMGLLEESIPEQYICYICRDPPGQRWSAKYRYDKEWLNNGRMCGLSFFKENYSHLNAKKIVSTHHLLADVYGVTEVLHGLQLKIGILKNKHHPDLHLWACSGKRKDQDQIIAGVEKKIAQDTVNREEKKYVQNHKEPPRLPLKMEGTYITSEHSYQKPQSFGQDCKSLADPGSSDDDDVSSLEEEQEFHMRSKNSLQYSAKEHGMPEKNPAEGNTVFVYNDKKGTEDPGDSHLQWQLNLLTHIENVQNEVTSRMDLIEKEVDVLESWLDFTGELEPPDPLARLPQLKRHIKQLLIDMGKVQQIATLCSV
Sequence of UniProt A6H8Y1 (A6H8Y1 whole entry, one chain of several): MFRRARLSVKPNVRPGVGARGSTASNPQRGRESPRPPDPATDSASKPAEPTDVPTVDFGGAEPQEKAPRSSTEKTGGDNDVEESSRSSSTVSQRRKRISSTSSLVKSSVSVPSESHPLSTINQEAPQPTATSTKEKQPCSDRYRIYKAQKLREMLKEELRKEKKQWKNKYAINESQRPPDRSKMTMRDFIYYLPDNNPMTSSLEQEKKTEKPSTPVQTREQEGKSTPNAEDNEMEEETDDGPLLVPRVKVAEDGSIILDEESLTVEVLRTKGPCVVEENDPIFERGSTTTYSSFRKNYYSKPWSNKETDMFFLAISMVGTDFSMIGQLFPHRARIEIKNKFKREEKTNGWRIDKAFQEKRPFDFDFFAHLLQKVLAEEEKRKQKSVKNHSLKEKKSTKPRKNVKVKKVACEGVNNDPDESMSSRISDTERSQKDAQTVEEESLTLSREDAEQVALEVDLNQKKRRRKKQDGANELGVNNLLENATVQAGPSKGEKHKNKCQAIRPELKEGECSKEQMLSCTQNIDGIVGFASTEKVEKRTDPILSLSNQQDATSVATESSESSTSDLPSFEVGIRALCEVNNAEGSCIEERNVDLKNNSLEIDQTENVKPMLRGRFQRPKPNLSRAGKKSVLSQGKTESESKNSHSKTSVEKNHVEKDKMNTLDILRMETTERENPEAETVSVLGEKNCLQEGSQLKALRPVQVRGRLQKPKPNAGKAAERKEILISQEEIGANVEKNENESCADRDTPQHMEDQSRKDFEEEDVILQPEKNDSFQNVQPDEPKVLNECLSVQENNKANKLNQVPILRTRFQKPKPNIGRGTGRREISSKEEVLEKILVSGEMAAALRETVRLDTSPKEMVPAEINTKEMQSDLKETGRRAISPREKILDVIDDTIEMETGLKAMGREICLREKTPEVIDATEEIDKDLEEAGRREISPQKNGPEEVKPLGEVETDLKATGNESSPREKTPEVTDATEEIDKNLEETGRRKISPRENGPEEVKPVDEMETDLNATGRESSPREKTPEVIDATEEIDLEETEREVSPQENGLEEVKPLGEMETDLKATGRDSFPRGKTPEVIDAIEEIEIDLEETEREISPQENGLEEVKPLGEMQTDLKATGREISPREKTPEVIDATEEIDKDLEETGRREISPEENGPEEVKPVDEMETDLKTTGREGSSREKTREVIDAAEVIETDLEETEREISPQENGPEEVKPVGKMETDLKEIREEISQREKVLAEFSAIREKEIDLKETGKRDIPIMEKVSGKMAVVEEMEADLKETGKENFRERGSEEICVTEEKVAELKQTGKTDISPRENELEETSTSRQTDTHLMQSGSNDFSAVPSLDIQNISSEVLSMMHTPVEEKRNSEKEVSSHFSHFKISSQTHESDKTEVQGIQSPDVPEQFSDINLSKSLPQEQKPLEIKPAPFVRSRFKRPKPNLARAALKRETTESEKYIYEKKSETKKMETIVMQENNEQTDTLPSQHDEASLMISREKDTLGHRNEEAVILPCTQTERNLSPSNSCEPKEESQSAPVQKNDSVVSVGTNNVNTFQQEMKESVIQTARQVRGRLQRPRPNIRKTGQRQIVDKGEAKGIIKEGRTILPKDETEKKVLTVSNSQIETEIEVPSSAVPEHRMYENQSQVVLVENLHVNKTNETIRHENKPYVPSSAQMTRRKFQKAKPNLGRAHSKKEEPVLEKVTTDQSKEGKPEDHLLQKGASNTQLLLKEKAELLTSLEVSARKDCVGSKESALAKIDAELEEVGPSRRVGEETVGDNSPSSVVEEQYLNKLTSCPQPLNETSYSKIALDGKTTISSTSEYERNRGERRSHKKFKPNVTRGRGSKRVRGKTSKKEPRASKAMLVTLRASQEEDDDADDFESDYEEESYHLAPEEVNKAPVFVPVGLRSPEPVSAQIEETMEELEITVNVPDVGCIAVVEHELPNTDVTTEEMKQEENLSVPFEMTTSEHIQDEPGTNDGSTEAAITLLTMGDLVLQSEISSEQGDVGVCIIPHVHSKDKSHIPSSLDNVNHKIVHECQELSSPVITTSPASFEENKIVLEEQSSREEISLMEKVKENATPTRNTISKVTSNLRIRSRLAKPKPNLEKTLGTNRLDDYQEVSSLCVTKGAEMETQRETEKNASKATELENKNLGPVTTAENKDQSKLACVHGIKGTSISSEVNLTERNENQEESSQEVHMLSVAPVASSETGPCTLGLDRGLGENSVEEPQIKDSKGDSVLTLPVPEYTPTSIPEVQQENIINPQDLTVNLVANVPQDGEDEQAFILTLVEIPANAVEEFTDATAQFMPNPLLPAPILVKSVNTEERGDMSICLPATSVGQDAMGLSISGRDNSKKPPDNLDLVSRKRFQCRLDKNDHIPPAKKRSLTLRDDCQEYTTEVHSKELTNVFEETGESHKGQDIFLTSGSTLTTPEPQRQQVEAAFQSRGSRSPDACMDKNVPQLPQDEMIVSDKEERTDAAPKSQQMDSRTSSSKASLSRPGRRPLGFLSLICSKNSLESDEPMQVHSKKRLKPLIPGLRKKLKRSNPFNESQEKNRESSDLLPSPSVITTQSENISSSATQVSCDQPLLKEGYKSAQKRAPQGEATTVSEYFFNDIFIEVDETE
Sequence of UniProt Q15269 (Q15269 whole entry, looked up, one chain of several): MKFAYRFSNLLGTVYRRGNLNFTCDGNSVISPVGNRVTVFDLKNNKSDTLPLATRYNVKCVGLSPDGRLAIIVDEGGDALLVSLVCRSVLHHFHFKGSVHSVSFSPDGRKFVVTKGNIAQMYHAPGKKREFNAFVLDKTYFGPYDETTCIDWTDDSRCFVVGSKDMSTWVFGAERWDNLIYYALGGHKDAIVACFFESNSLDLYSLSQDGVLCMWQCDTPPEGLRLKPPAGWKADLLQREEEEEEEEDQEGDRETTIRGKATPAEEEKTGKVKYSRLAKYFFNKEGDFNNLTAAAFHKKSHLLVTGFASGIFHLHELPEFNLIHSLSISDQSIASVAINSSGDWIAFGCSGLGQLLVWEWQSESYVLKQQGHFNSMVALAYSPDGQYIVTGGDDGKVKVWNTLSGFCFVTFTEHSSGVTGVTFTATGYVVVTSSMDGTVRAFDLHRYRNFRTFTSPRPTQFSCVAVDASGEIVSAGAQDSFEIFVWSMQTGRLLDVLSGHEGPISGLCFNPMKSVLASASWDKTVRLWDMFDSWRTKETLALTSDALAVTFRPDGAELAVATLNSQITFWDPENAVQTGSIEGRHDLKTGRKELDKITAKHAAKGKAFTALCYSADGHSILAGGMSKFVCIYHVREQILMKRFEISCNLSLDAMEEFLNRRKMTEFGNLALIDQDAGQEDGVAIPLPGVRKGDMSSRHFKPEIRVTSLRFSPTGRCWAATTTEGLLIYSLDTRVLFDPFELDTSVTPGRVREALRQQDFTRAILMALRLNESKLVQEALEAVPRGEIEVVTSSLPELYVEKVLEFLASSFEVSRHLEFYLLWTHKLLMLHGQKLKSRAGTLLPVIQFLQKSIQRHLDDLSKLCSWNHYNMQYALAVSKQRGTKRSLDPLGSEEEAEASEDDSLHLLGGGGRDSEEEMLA

Target	NP40-soluble protein abundance (concentration: 1mM)	NP40-soluble protein abundance (concentration: 2mM)	NP40-soluble protein abundance (concentration: 4mM)	NP40-soluble protein abundance (concentration: 6mM)	NP40-soluble protein abundance (concentration: 8mM)	NP40-soluble protein abundance (concentration: 10mM)
MYO1G (UniProt B0I1T2)	1.14 ± 0.074	1.12 ± 0.11	1.27 ± 0.22	1.34 ± 0.3	1.44 ± 0.43	1.47 ± 0.46
C9JEJ2|H7BZN1|P49585|C9J050 (UniProt P49585)	1.01 ± 0.028	1.02 ± 0.022	1.02 ± 0.015	0.993 ± 0.027	1 ± 0.02	0.996 ± 0.01
ARPC2 (UniProt O15144)	0.974 ± 0.033	0.896 ± 0.11	0.937 ± 0.023	0.976 ± 0.031	0.994 ± 0.046	0.957 ± 0.048
A0A0A0MTL5|Q13309|Q13309-2 (UniProt Q13309)	0.986 ± 0.041	0.965 ± 0.037	0.976 ± 0.029	0.932 ± 0.053	0.923 ± 0.036	0.91 ± 0.014
B4E0Y9|Q8NBY1|Q9P289 (UniProt Q9P289)	0.999 ± 0.019	1.03 ± 0.059	1.01 ± 0.034	1.05 ± 0.036	1.01 ± 0.045	1.06 ± 0.039
SGTA (UniProt O43765)	1.03 ± 0.052	1.15 ± 0.079	0.99 ± 0.03	1.01 ± 0.037	0.943 ± 0.054	1.02 ± 0.085
I3L448|Q5TC12 (UniProt Q5TC12)	1.01 ± 0.033	1.02 ± 0.015	1.01 ± 0.039	0.992 ± 0.029	0.965 ± 0.027	0.977 ± 0.039
F6TLX2|Q9HC38-2 (UniProt Q9HC38)	1.01 ± 0.02	1.01 ± 0.014	0.981 ± 0.03	0.958 ± 0.035	0.938 ± 0.034	0.95 ± 0.047
E7ESS3|K7EKW3|Q71RG4|Q71RG4-2 (UniProt Q71RG4)	1.01 ± 0.037	1.03 ± 0.045	1 ± 0.039	0.996 ± 0.012	1.01 ± 0.037	1 ± 0.032
J3KPH8|Q8WUI4|Q8WUI4-3|Q8WUI4-4|Q8WUI4-5|Q8WUI4-6|Q8WUI4-7|Q8WUI4-8 (UniProt Q8WUI4)	0.979 ± 0.04	1 ± 0.027	1 ± 0.026	0.98 ± 0.024	0.998 ± 0.067	0.9557 ± 0.0038
FAM20B (UniProt O75063)	0.973 ± 0.02	0.993 ± 0.022	0.978 ± 0.024	0.99 ± 0.024	0.963 ± 0.016	1 ± 0.042
UniProt O15400|O15400-2	1.01 ± 0.059	1.04 ± 0.1	0.993 ± 0.06	0.992 ± 0.035	0.976 ± 0.039	0.957 ± 0.038
A0A0G2JNU3|A6H8Y1|A6H8Y1-6|A6H8Y1-7 (UniProt A6H8Y1)	1.05 ± 0.041	1.087 ± 0.0063	1.12 ± 0.056	1.17 ± 0.067	1.12 ± 0.07	1.22 ± 0.046
F8W1A0|P36873 (UniProt P36873)	0.983 ± 0.022	0.928 ± 0.056	0.972 ± 0.014	0.985 ± 0.03	0.986 ± 0.021	0.9667 ± 0.0073
C9JJV1|Q9Y5U2|Q9Y5U2-2|A6NCC9|C9JHT9|E9PME3 (UniProt Q9Y5U2)	1.01 ± 0.013	1.04 ± 0.076	1.01 ± 0.01	0.968 ± 0.047	0.951 ± 0.048	0.968 ± 0.068
A0A0A0MQS0|A8MW92|F8W9L8|A8MW92-4 (UniProt A8MW92)	0.995 ± 0.044	1.11 ± 0.088	1.1 ± 0.041	1.15 ± 0.036	1.17 ± 0.081	1.26 ± 0.019
H7BXF5|Q9H0E3-3 (UniProt Q9H0E3)	1.05 ± 0.041	1.09 ± 0.035	1.02 ± 0.03	1.03 ± 0.039	0.993 ± 0.016	1.05 ± 0.057
H7C5G1|Q2TAA2 (UniProt Q2TAA2)	0.995 ± 0.037	0.975 ± 0.015	0.98 ± 0.028	0.972 ± 0.016	0.965 ± 0.022	0.981 ± 0.028
D6RAJ6|Q9UKT5|Q9UKT5-2 (UniProt Q9UKT5)	1.01 ± 0.035	0.996 ± 0.032	0.986 ± 0.024	0.975 ± 0.026	0.983 ± 0.035	0.981 ± 0.045
ZC3H11A (UniProt O75152)	0.86 ± 0.11	0.883 ± 0.1	0.853 ± 0.13	0.936 ± 0.094	0.933 ± 0.098	1.03 ± 0.098
A0A0A0MSY9|Q92800|Q92800-2|Q92800-3|Q92800-4|Q92800-5 (UniProt Q92800)	0.978 ± 0.017	0.97 ± 0.022	0.9794 ± 0.0047	0.994 ± 0.016	0.999 ± 0.019	1.001 ± 0.0058
A0A0B4J2E5|Q15269 (UniProt Q15269)	1.05 ± 0.019	1.04 ± 0.098	1.23 ± 0.043	1.38 ± 0.036	1.56 ± 0.074	1.52 ± 0.095
H7C5A7|O14734 (UniProt O14734)	0.962 ± 0.017	0.932 ± 0.036	0.956 ± 0.013	0.984 ± 0.061	0.97 ± 0.015	0.961 ± 0.02
K7ER90|O75821|K7EL60 (UniProt O75821)	1.02 ± 0.075	1.1 ± 0.077	1.11 ± 0.095	1.24 ± 0.045	1.27 ± 0.074	1.42 ± 0.14
A0A0C4DH01|Q9NVU0|Q9NVU0-4|Q9NVU0-5|Q9NVU0-2|Q9NVU0-3 (UniProt Q9NVU0)	1 ± 0.058	1.02 ± 0.019	1.06 ± 0.052	1.03 ± 0.063	1.02 ± 0.064	1.07 ± 0.081
F8VU39|J3KPG5|Q9UIF9|Q9UIF9-2|Q9UIF9-3 (UniProt Q9UIF9)	1 ± 0.015	0.9926 ± 0.0061	1.023 ± 0.0073	1.02 ± 0.039	1.01 ± 0.014	1.03 ± 0.037
UniProt O00567	1.08 ± 0.026	1.08 ± 0.024	1.16 ± 0.026	1.25 ± 0.056	1.37 ± 0.087	1.53 ± 0.12
B8ZZS2|Q13506|Q13506-2 (UniProt Q13506)	0.9966 ± 0.0056	1.02 ± 0.019	0.9788 ± 0.0084	1.024 ± 0.0073	1.01 ± 0.029	1.008 ± 0.0093
M0QXA7|O95785-3 (UniProt O95785)	1.02 ± 0.031	1.04 ± 0.029	1.06 ± 0.013	1.04 ± 0.034	1.02 ± 0.023	1.07 ± 0.032
